Here are results for 39 compounds from ChEMBL document CHEMBL3988442, “University of Dundee, Small-Polar-MMV Screening Library” (2021).

This experiment addresses AMP-activated protein kinase, AMPK (Homo sapiens) (UniProt P54646+O43741+P54619+Q9UGJ0+Q9Y478+Q13131+Q9UGI9). In words: AMP-dependent Kinase enzyme assay. An in vitro enzyme assay that detects ADP turnover that is directly proportional to AMPK activity. This uses naive AMPK that is activated during the assay with MK-8722. The experiment is classed as functional. Set-up: scale not given: direction of the effect not stated beside the values. To be noted: 30 µM.
Turning to `COCC1CCCN(c2cncc(OCc3ccccc3)n2)C1` (centres undefined), the Percent Effect was found to be 1.9%.
Regarding `CCS(=O)(=O)CCCN1CCSCC1c1ccc(Cl)cc1` (centres undefined), the Percent Effect was -4.64%.
Regarding `Cn1ccnc1-c1cn(CCCc2nnc(N)s2)nn1`, the Percent Effect is -15.1%.
For `Cc1nc(CNC(=O)c2cc(COc3ccccc3F)[nH]n2)n[nH]1` the value was 5.27%; for `CCCN(CCc1ccccn1)C(=O)Cn1cc(C)cn1`, 3.83%; for `Cc1nn(C)c(C)c1C1CCCN1CC(=O)N(C)c1nccs1` (centres undefined), 10.2%.
For `Cc1nn(CC(=O)NCC2(C(N)=O)CCOCC2)c(C)c1Cl`, the Percent Effect stood at 2.14%.
For `Cc1cc(O)n2nc(C3CCN(C(=O)c4ccccn4)CC3)cc2n1` the value was 6.67%; for `COc1ccccc1OCCc1nnc(NC(=O)C2CC23CCC3)s1` (centres undefined), 8.73%; for `CN1CCN(CCOc2ccc(NC(=O)c3cnc[nH]3)cc2)CC1`, 0.519%.
`CC(NC(=O)NC1CCN(Cc2ccncc2)CC1)c1cccc(F)c1` (centres undefined): the Percent Effect stood at 1.09%.
`Cc1nc(CNC(=O)Nc2cc(F)ccc2N2CCN(C)CC2)no1`: the Percent Effect turned out to be 13.3%.
For `Cc1nccc(CNC(=O)NCCC(=O)N2CCCc3ccccc32)n1` the value was -8.67%; for `COc1ccc(C(=O)NCC2CCCN(C3CCOCC3)C2)c(O)c1` (centres undefined), 14.3%; for `c1ccn2c(C3CCCN3Cc3nc(C4CC4)no3)nnc2c1` (centres undefined), 2.28%.
For the compound `CCn1cnnc1CNC(=O)N1CCOC(c2ccc(Cl)cc2)C1` (centres undefined), the Percent Effect was -4.37%.
As to `O=C(N1CC(c2cccnc2)C1)C1(c2ccc(F)cc2)CCOCC1`, the Percent Effect is 0.43%.
Under `CC1(NC(=O)CNC(=O)C(C)(C)C)CCc2ccccc2C1` (centres undefined) stands 7.71%; under `CN(CCCOc1ccccc1Cl)C(=O)CN1C[C@@H]2CC[C@H](CC1=O)N2`, 10.1%; under `CC(C)c1cc(NC(=O)Cn2ccc(=O)c3ccccc32)[nH]n1`, 4.99%.
Regarding `NS(=O)(=O)c1ccc(NCc2ccco2)c2ncccc12`, the Percent Effect is -2.08%.
As to `CCC[C@H]1CN(Cc2cc(C#N)n(C)c2C)C[C@@H]1NS(=O)(=O)CC`, the Percent Effect is -157%.
Take `O=S(=O)(Cc1nc(C2CC2)no1)c1cc(F)ccc1F`: the Percent Effect came out at 8.83%.
As for `O=C(CC1CCCC1)NCCS(=O)(=O)N1CCN(c2ncccn2)CC1`, the Percent Effect was -1.03%.
For `COc1ccc(CN2C[C@@H]3CC[C@H](C2)N(S(C)(=O)=O)C3)cc1` the value was 12.6%; for `CCc1nnc(CS(=O)(=O)c2ccc(C)c(C)c2)n1C`, 9.9%.
Consider `c1csc(CN2CCCN(c3ccc(Cn4ccnc4)cn3)CC2)c1`, for which the Percent Effect is -2.96%.
As to `Cn1ccnc1CN1CCCC1CCc1ccccc1` (centres undefined), the Percent Effect is -8.09%.
As for `CN(c1ncc(S(N)(=O)=O)s1)C1CCC1`, the Percent Effect stood at 5.05%.
With `CC(C)Oc1ncccc1CNC(=O)NC(C)c1cccs1` (centres undefined), the Percent Effect is -3.91%.
On to `CC(C)Cn1ncc(C(=O)O)c1C1CC1`, for which the Percent Effect turned out to be 5.05%.
Turning to `Cc1cnn(CCNCC(=O)N2CCN(c3ccccc3)CC2)c1`, the Percent Effect was -5.8%.
For `NC(=O)[C@@H]1Cc2ccccc2CN1CCC(=O)N1CCOCC1`, the Percent Effect was -7.78%.
Under `O=C1CCC(=O)N1CCn1nnc(-c2cccc(Cl)c2)n1` stands -7.61%; under `c1cn(Cc2ccc(N3CCCN(C4CCCC4)CC3)nc2)cn1`, 11.7%.
Regarding `Cc1cccc(Nc2noc3c2CN(C(=O)c2ccn(C)n2)CC3)c1C`, the Percent Effect was 3.74%.
With `CN1CCC(NC(=O)c2cc(F)cc(Cl)c2O)C1=O` (centres undefined), the Percent Effect came to 11.4%.
On to `CCN(CC)c1ncccc1CNCc1ccc(-c2ccn[nH]2)s1`, for which the Percent Effect stood at 1.23%.
In the case of `Cc1nc(NC(=O)C(C)N(C)Cc2cccc(C#N)c2)sc1C` (centres undefined), the Percent Effect is 7.53%.
